These results are taken from PubChem BioAssay AID1508619 (National Center for Advancing Translational Sciences (NCATS), 2020).

Inconclusive results are not listed. Where a call stands in place of a potency, no number is given. The source made the active and inactive calls. The call rests on the fitted dose curve; in most records, active means well fitted inhibition curve with a large enough effect; inconclusive means small, poorly fitted or top-dose-only effect; inactive means no such curve, though single readings can be large or run the other way.

A short description of the assay: Counterscreen qHTS for Identification of Calcium Integrin Binding Protein 1 (CIB1) Competitor. The following applies: series mostly up to 114 µM. In outline: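 Compounds (final up to 114 uM) preincubated 15 min at room temperature with 1 uM CIB1-GST in calcium-containing HEPES pH 7.4 buffer; 100 nM scrambled FITC peptide added, and fluorescence polarization (480/540) measured after another 15 min.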
Regarding `O=C1CCCC2=C1C(c1ccn[nH]1)N=C(Nc1nc3ccccc3o1)N2` (stereo not drawn), the Potency result was “inactive”. For the molecule `Cc1cc2c(C(C)C)c(O)c(O)c(C=O)c2c(O)c1-c1c(C)cc2c(C(C)C)c(O)c(O)c(C=O)c2c1O`, the Potency entry is “inactive”.

For the molecule `O=c1[nH]sc2cc(Cl)ccc12`, the Potency entry is “inactive”. As to `COC(=O)c1ccc(O)c2ncc(-c3ccc(C(=O)N4CCNCC4)cc3)cc12`, the Potency entry was “inactive”. For `C=CCNc1oc(-c2cccc3ccccc23)nc1C#N`, the Potency entry was “inactive”.

With `COC(=O)c1cc(Cl)ccc1NS(=O)(=O)C(F)(F)F`, the Potency result was “inactive”. With `Cn1c(NC2=NC3(CCCC3)C3=C(CCCC3=O)N2)nc2ccccc21`, the Potency entry was “inactive”.

With `NC(=O)c1ncn([C@@H]2O[C@H](CO)[C@@H](O)[C@@H]2O)c1O`, the Potency entry is “inactive”. Regarding `CN(C)CCN1C(=O)c2cccc3cc(N)cc(c23)C1=O`, the Potency result is “inactive”. On to `COC(=O)c1ccc(O)c2ncc(-c3ccc(C(=O)NCCCN(C)C)cc3)cc12`, for which the Potency result is “inactive”.

As to `CN(C)c1cnc2c(O)cccc2c1`, the Potency entry is “inactive”. The same measure for `CN1CCC(N(Cc2cccs2)c2ccccc2)CC1`: “inactive”; for `CS(=O)(=O)c1ccc(C(=O)OCC(=O)N2CCC(Cc3ccccc3)CC2)cc1[N+](=O)[O-]`: “inactive”. For `COc1cc([C@H]2Oc3cc([C@H]4Oc5cc(O)cc(O)c5C(=O)[C@@H]4O)ccc3O[C@@H]2CO)ccc1O`, the Potency result is “inactive”. Consider `CSc1cc2c(s1)c1cnn(Cc3cccc(N)c3)c(=O)c1n2C`, for which the Potency entry was “inactive”. `CC(=O)Nc1sc2c(c1-c1nc3ccccc3s1)CNC2`: the Potency entry was “inactive”. As to `CC1CCC2(C1)N=C(Nc1nc3ccccc3o1)NC1=C2C(=O)CCC1` (stereo not drawn), the Potency result was “inactive”. Consider `O=Cc1c(-c2ccccc2)no[n+]1[O-]`, for which the Potency entry is “inactive”.
